Measured values as given in PubChem BioAssay (NCATS).
Results filed as inconclusive are left out. A call without a number means that no potency is given here. Calls of active or inactive are those of the source. The call rests on the fitted dose curve; in most records, active means well fitted curve in the direction sought with a large enough effect; inconclusive means small, poorly fitted or top-dose-only effect, or another doubt; inactive means no such curve, though single readings can be large; an effect the other way counts as inactive or inconclusive. Starred links: 1 amine or outer side, 2 acyl side, 3 side chain; linkers in the order of their positions; H or OH if unused. Positions of bridges follow the written chain, without caps; N, C: chain ends. Non-standard residues stand in square brackets, D forms with d. Residues, ends and D or L forms follow the SMILES beside them. ξ: configuration not given here. *: point of attachment. X3 = C[C@@H](Oc1ccc([C@H](N[*:1])C(=O)[*:2])cc1)[C@]1(/C=C\C(=O)[*:3])CO1; d(aIle) = CC[C@H](C)[C@@H](N)C(=O)O; X2 = CC(C)[C@@H](O)C(C)C(=O)*; ξNMeF = CNC(Cc1ccccc1)C(=O)O; ξT = CC(O)C(N)C(=O)O; ξS = NC(CO)C(=O)O

What was measured:
[1] = HPAF-II Cancer Cell Toxicity qHTS against the NCATS CANVASS Library (AID 1347346); further: nearly all actives have a fitted effect of over 55% in size
Outline: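 1000 HPAF-II cells/well; 4 h pre-incubation; 11-pnt compound titration; 72 h, 37 degrees C/5% CO2; CellTiter-Glo, 15 min RT; luminescence read.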

[2] = SW1088 Cancer Cell Toxicity qHTS against the NCATS CANVASS Library (AID 1347350); further: nearly all actives have a fitted effect of over 75% in size
Outline: (§1)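 Cells were seeded at 1000 per well, allowed 4 h at 37 degrees C/5% CO2, then pin-treated with an 11-point compound series. After 72 h, viability was read as CellTiter-Glo luminescence following 15min at room temperature.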

[3] = U-118MG Cancer Cell Toxicity qHTS against the NCATS CANVASS Library (AID 1347351)
Outline: as §1

[4] = COV-362 Cancer Cell Toxicity qHTS against the NCATS CANVASS Library (AID 1347352)
Outline: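 1000 cells/well, 4 h pre-incubation 37 °C/5% CO2; 11-pnt titration; 72 h; CellTiter-Glo 15 min RT, luminescence.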

[5] = A2780 Cisplatin Sensitive Ovarian Cancer Cell Toxicity qHTS against the NCATS CANVASS Library (AID 1347353); further: nearly all actives have a fitted effect of over 60% in size
Outline: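 750 cells/well, 4 h settle; 11-pt cpd titration; 72 h, 37 °C, 5% CO2; ATPLite 10 min RT; luminescence read.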

[6] = qHTS for activators of Nrf2/ARE signaling pathway screened against the NCATS CANVASS Library (AID 1347391); further: nearly all actives have a fitted effect of over 60% in size
Outline: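 HepG2 ARE-bla; cpd 11-pt qHTS, 16 h 37C/5% CO2; CCF4 substrate 2 h RT; read ex 405 / em 460 + 530 nm. Viability by CellTiter-Glo luminescence, 30 min RT.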

[7] = Vero-766 cells viability qHTS against the NCATS CANVASS Library: Counterscreen for Zika virus inhibition assay (AID 1347394); further: nearly all actives have a fitted effect of over 60% in size
Outline: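 This cytotoxicity counterscreen uses African green monkey Vero 766 cells in the absence of Zika virus. Compounds are incubated with cells for 72 h, and ATP-based luminescence reports viability.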

[8] = SDT Cancer Cell Toxicity qHTS against the NCATS CANVASS Library (AID 1347365); further: nearly all actives have a fitted effect of over 60% in size
Outline: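 Luminescent ATP read-out (CellTiterGlo) after 72 hr compound exposure of dog glioma SDT cells, 500 per well. Eleven-point titrations; bortezomib titration run alongside as control.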

[9] = Secretion counterscreen for inhibitors of the SERCaMP assay screened against the NCATS CANVASS Library (AID 1347390);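 further: light from luciferase secreted into medium read as a measure of general secretion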
Outline: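 Counterscreen identifying compounds that disrupt secretion, using SH-SY5Y cells with a constitutively secreted Gaussia luciferase reporter. A 20 h compound exposure (top 77 uM) precedes luminescent detection with coelenterazine.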
Potency means the concentration at half of the fitted maximal effect.

| Compound | Potency [1] | Potency [2] | Potency [3] | Potency [4] | Potency [5] | Potency [6] | Potency [7] | Potency [8] | Potency [9] |
| --- | --- | --- | --- | --- | --- | --- | --- | --- | --- |
| C=C(C)[C@H]1C(=O)c2c3c(cc4c5c(n1c24)[C@@]1(C)[C@@H](CC[C@H]2[C@](C)(/C=C/C=C(\C)C(=O)O)[C@@H](O)CC[C@@]21C)C5)C1=CC(C)(C)OC(C)(C)[C@H]1[C@@H]3O | 5.95 µM (active) | 5.95 µM (active) | 18.8 µM (active) | 21.1 µM (active) | 3.72 µM (active) | inactive | 7.41 µM (active) |  |  |
| CCCC[C@@H]1CC[C@H]2CCCC(CCCO)N12 (some centres undefined) | inactive | inactive | inactive | inactive | inactive | inactive | inactive | inactive | inactive |
| C=CC(C)(C)[C@@]12C[C@H]3C(=O)N/C(=C\c4cnc[nH]4)C(=O)N3[C@@H]1Nc1ccccc12 | inactive | inactive | inactive | inactive | inactive |  | inactive | inactive | inactive |
| C[C@]12CCC3[C@@H](CC[C@@H]4C[C@@H](O)CC[C@]34CO)[C@@]1(O)CC[C@@H]2C1=CC(=O)OC1 (some centres undefined) | 2.98 µM (active) |  | 0.841 µM (active) | 1.88 µM (active) | 2.96 µM (active) | inactive | 11.7 µM (active) | 1.48 µM (active) | 7.67 µM (active) |
| C/C=C1/CN2CC[C@]34C(=C(C(=O)OC)[C@H]1C[C@H]23)Nc1ccccc14 |  | inactive | inactive | inactive |  |  | inactive | 0.662 µM (active) | inactive |
| C/C=C(\C)C(=O)O[C@@H]1[C@@H](O)[C@@H]2O[C@H]3[C@H](O[C@@H](CCCCC)CCCCCCC(=O)CCC(=O)OC[C@@H](O2)[C@H]1OC(=O)/C=C/c1ccccc1)O[C@H](C)[C@H](OC(C)=O)[C@@H]3O | 0.133 µM (active) | 14.9 µM (active) |  |  | 0.332 µM (active) |  | inactive | 0.0526 µM (active) | 0.0767 µM (active) |
| CCC(=O)N[C@@H](C[C@H](C)C(Cl)(Cl)Cl)C(=O)N1C(=O)C=C(OC)[C@@H]1C[C@H](C)C(Cl)Cl |  |  |  | inactive | inactive | inactive |  | inactive | inactive |
| COC1C(O)C(C)OC(OC2C(Oc3cccc4c(O)c5c(=O)oc6ccc(C)c7c(=O)oc(c34)c5c67)OC(C)C(O)C2O)C1O (centres undefined) |  | inactive | inactive |  | 3.32 µM (active) | inactive |  | 11.8 µM (active) | 30.5 µM (active) |
| C=CC(C)(C)[C@@]12C[C@H]3C(=O)N/C(=C/c4cnc[nH]4)C(=O)N3[C@@H]1Nc1ccccc12 | inactive | inactive | inactive | inactive | inactive |  | inactive | inactive | inactive |
| C/C=C1/CN2C3CC1C1=CCC(=O)N4c5ccccc5[C@@]3(C[C@@H]2C2=C[C@H]3C5CC6N(CC[C@@]67c6ccccc6N(C2=O)[C@@H]37)C/C5=C/C)[C@H]14 (some centres undefined) | 18.8 µM (active) | 14.9 µM (active) |  |  | 13.2 µM (active) | 7.41 µM (active) |  | 20.9 µM (active) | 43.1 µM (active) |
| C[N+](C)(C)CCc1c[nH]c2ccccc12 | inactive | inactive | inactive | inactive | inactive | inactive | inactive | inactive | inactive |
| COC1=C(C2=C(OC)C(=O)c3cc4c(c(O)c3C2=O)C(=O)O[C@H](C)C4)C(=O)c2c(cc3c(c2O)C(=O)O[C@H](C)C3)C1=O |  | 3.14 µM (active) | inactive | inactive | 5.54 µM (active) |  | inactive | inactive |  |
| C1=C2CCCN[C@H]2C2CC1[C@H]1CCCCN1C2 (some centres undefined) | inactive | inactive | inactive | inactive | inactive | inactive | inactive |  | inactive |
| CC[C@H]1CN2CCc3c([nH]c4cccc(OC)c34)[C@@H]2C[C@@H]1/C(=C\OC)C(=O)OC | inactive |  | 18.8 µM (active) | inactive |  |  | inactive |  |  |
| CC(C)CC1C(=O)O[C@H](C(C)C)C(=O)N(C)C(CC(C)C)C(=O)O[C@@H](C(C)C)C(=O)N(C)C(CC(C)C)C(=O)O[C@H](C(C)C)C(=O)N(C)C(CC(C)C)C(=O)O[C@@H](C(C)C)C(=O)N1C (some centres undefined) | 5.95 µM (active) | 5.95 µM (active) | inactive |  | 5.26 µM (active) | inactive | 11.7 µM (active) |  |  |
| CC[C@@H]1CN2CCC3(Nc4cccc(OC)c4C3=O)[C@@H]2C[C@@H]1/C(=C\OC)C(=O)OC (some centres undefined) | inactive | inactive | inactive | inactive | inactive | inactive | inactive | inactive | inactive |

| Compound | Potency [1] | Potency [2] | Potency [3] | Potency [4] | Potency [5] | Potency [6] | Potency [7] | Potency [8] | Potency [9] |
| --- | --- | --- | --- | --- | --- | --- | --- | --- | --- |
| CC[C@@H]1CN2CCc3c([nH]c4cccc(OC)c34)[C@@H]2C[C@@H]1/C(=C\OC)C(=O)OC |  |  |  |  |  | inactive |  | 16.6 µM (active) | inactive |
| CCCC[C@@H](C)/C=C1/CN2CCC[C@H]2[C@@](C)(O)[C@@H]1O |  | inactive | inactive | inactive | inactive |  | inactive | inactive | inactive |
| CO[C@H]1C[C@H](O[C@H]2[C@@H](O)C[C@H](O[C@H]3CC[C@]4(C=O)[C@H]5CC[C@]6(C)C(C7=CC(=O)OC7)CC[C@]6(O)[C@@H]5CC[C@]4(O)C3)O[C@@H]2C)O[C@H](C)[C@H]1O[C@H]1C[C@@H](OC)[C@@H](O[C@@H]2O[C@H](CO)[C@@H](O)[C@H](O)[C@H]2O)[C@@H](C)O1 (some centres undefined) | 0.376 µM (active) |  | 0.188 µM (active) | 0.374 µM (active) | 0.0833 µM (active) | inactive |  | 0.148 µM (active) | 0.767 µM (active) |
| C/C(=C\[C@H](C)C(=O)C[C@H](O)CC1CC(=O)NC(=O)C1)[C@@H]1OC(=O)/C=C/CC/C=C/C=C/[C@@H]1C | 0.0943 µM (active) |  |  |  | 0.0332 µM (active) | inactive | 6.6 µM (active) | 0.0662 µM (active) | 0.305 µM (active) |
| C/C=C1/CN2CC[C@@]34c5ccccc5N(C)[C@@H]3[C@@H]2C[C@@H]1[C@H]4C(=O)OC | inactive |  | inactive | inactive | inactive | inactive | inactive |  | inactive |
| CO[C@H]([C@@H](C)[C@H]1O[C@]1(C)C[C@H](C)/C=C/C=C(\C)[C@H]1O[C@@H](CC(=O)O)CC[C@@H]1C)[C@@H](C)O | 0.0266 µM (active) | inactive |  |  | 0.0053 µM (active) | 0.0066 µM (active) |  | 0.0148 µM (active) | inactive |
| CO[C@@H](/C=C/CC/C=C/C(=O)O)[C@@H](O)[C@H](C)/C=C(\C)[C@H](O)[C@H](C)C(=O)CCCC1CC(=O)NC(=O)C1 | inactive | inactive | inactive | inactive | inactive | inactive | inactive | inactive | inactive |
| CO[C@H]1[C@H](O[C@H]2CC[C@]3(C=O)[C@H]4CC[C@]5(C)[C@@H](C6=CC(=O)OC6)CC[C@]5(O)[C@@H]4CC[C@]3(O)C2)O[C@H](C)[C@H](O)[C@@H]1OC | 0.335 µM (active) |  | 0.0943 µM (active) | 0.236 µM (active) | 0.209 µM (active) | inactive | 0.741 µM (active) | 0.148 µM (active) | 0.767 µM (active) |
| c1ccc2nc3c(cc2c1)[nH]c1ccccc13 | inactive | inactive | inactive | inactive |  | 16.6 µM (active) | inactive |  | inactive |
| CC[C@H](C)[C@H]1NC(=O)[C@@H](NC(=O)C(C)[C@H](O)C(C)C)[C@@H](C)OC(=O)C2COC(=O)CNC(=O)/C=C\[C@]3(CO3)[C@@H](C)Oc3ccc(cc3)[C@H](NC1=O)C(=O)N(C)C(Cc1ccccc1)C(=O)NC(C(C)O)C(=O)N2 (some centres undefined) (X2-T[d(aIle)][X3][ξNMeF][ξT][ξS]; ester 1-C; linker 3-6 via G) | inactive | inactive | inactive | inactive | inactive | inactive | inactive |  |  |
| C=C[C@]12C=CCN3CC[C@@]4(c5ccccc5NC(=O)[C@@H]4C1)[C@@H]32 | inactive | inactive | inactive | inactive | inactive | 20.9 µM (active) | inactive | inactive | inactive |
| C[C@]12CC(O)C3[C@@H](CCC4C[C@@H](O)CC[C@@]43CO)[C@@]1(O)CC[C@@H]2C1=CC(=O)OC1 (some centres undefined) |  | inactive |  |  | 16.6 µM (active) | inactive |  | 10.5 µM (active) |  |
| CCCCC1CC[C@H]2CCCC(CCC)N12 (some centres undefined) | inactive | inactive | inactive | inactive |  | inactive | inactive | inactive | inactive |
| C[C@]12CC(O)C3[C@@H](CC[C@@H]4C[C@@H](O)CC[C@]34CO)[C@@]1(O)CC[C@@H]2C1=CC(=O)OC1 (some centres undefined) | 10.6 µM (active) |  | 2.66 µM (active) | 7.47 µM (active) | 7.43 µM (active) | inactive |  | 2.64 µM (active) |  |
| C=C[C@H]1CN2CCc3c([nH]c4cccc(OC)c34)[C@@H]2C[C@@H]1/C(=C\OC)C(=O)OC | inactive |  |  |  | 20.9 µM (active) |  | inactive | 16.6 µM (active) |  |
